# IDE exosite FP – exo-site inhibitors of human insulin-degrading enzyme | P14735 | purified IDE, FL-6b probe fluorescence polarization; stronger effect = lower value | z-score at 20 µM | 17,000 tested, 6.3% active | AID 1259349;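 active = z-score of -3 or lower, meaning strong loss of probe binding signal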;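 note: His-tagged human IDE residues 42-1019 made in E. coli with 30 nM FL-6b probe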
# Numbers stand for hits; . = inactive. This is one part of a sample in which hits are shown more often than they occur.
SMILES,IDE exosite FP
O=C(Nc1ccccc1F)N1CCCCN2[C@H](C1)[C@H](c1ccc(C#Cc3cccnc3)cc1)[C@@H]2CO,.
CN(C)C(=O)c1ccc(-c2ccc([C@H]3[C@H]4CN(C(=O)C5CC5)CCCCN4[C@H]3CO)cc2)cc1,.
O=C1CN(S(=O)(=O)c2ccccc2)C[C@H]2[C@@H](c3ccc(C4=CCCC4)cc3)[C@@H](CO)N12,.
Cc1nn(C)cc1NC(=O)C[C@H]1CC[C@@H]2[C@@H](COc3ccc(NC(=O)C4CCOCC4)cc3C(=O)N2C)O1,.
CC(C)NC(=O)N1CCCCN2[C@H](CO)[C@@H](c3ccc(C#C[C@H](C)O)cc3)[C@H]2C1,.
COc1cccc(-c2ccc([C@@H]3[C@@H](CO)N4C(=O)CN(C(=O)C5CC5)C[C@H]34)cc2)c1,-5.23
O=C(NC1CCCC1)N1CCCCN2[C@H](CO)[C@@H](c3ccc(/C=C/c4ccccc4)cc3)[C@@H]2C1,.
O=C(Cc1ccccc1)N1CC(=O)N2[C@H](CO)[C@@H](c3ccc(C#Cc4ccccc4)cc3)[C@@H]2C1,.
COc1ccc(C#Cc2ccc([C@H]3[C@H](CO)N4C(=O)CN(C(=O)c5cccnc5)C[C@@H]34)cc2)cc1,.
N#C[C@H]1[C@H](c2ccc(C#Cc3ccccc3F)cc2)[C@@H](CO)N1C(=O)c1cccnc1,-5.5
O=C(C1CC1)N1CC(=O)N2[C@H](C1)[C@@H](c1ccc(-c3cccnc3)cc1)[C@@H]2CO,.
COc1cccc(C#Cc2ccc([C@@H]3[C@@H](CO)N4C(=O)CN(C(=O)Cc5ccccc5)C[C@@H]34)cc2)c1,.
O=C(Cc1ccccc1)N1CC(=O)N2[C@H](C1)[C@@H](c1ccc(Br)cc1)[C@@H]2CO,-5.1
CC(C)(C)[S@](=O)N1Cc2cc(C(=O)N3CCc4ccccc4C3)nc(-c3cccc(-c4cncnc4)c3)c2[C@@H]1CCO,.
O=C(CN1CCOCC1)N1CCCCN2[C@@H](CO)[C@H](c3ccc(-c4ccccc4F)cc3)[C@@H]2C1,.
COc1cccc(S(=O)(=O)N2C[C@@H](O)COC[C@@H]3O[C@H](CC(=O)N4CCN(c5ccccc5)CC4)CC[C@H]32)c1,.
COc1cccc(C#Cc2ccc([C@@H]3[C@@H](CO)N4C(=O)CN(C(=O)C5CC5)C[C@@H]34)cc2)c1,.
N#C[C@@H]1[C@@H](c2ccc(-c3cccc(F)c3)cc2)[C@H](CO)N1C(=O)c1cccnc1,.
CN1C(=O)c2cc(NC(=O)NCc3ccccc3)ccc2OC[C@@H]2O[C@@H](CC(=O)NCC3CCCCC3)CC[C@H]21,.
O=C(Cc1ccccc1)N1CC(=O)N2[C@@H](CO)[C@H](c3ccc(C#Cc4ccccc4)cc3)[C@@H]2C1,.
CC(=O)N1CCCCN2[C@H](CO)[C@@H](c3ccc(-c4ccccc4)cc3)[C@H]2C1,.
O=C(C1CCOCC1)N1CC(=O)N2[C@H](CO)[C@H](c3ccc(Br)cc3)[C@@H]2C1,.
CCC(=O)NC[C@H]1[C@@H](c2ccc(C3=CCCC3)cc2)[C@H](CO)N1C(C)=O,.
Cc1cccc(S(=O)(=O)N2CCCCN3[C@H](C2)[C@H](c2ccc(-c4cccnc4)cc2)[C@@H]3CO)c1,.
Cc1ccccc1-c1ccc(C2[C@@H]3CN(C(=O)Nc4ccc(F)cc4)C[C@H]2N3)cc1 (stereo partly drawn),-11
SMILES,IDE exosite FP
COCC(=O)NC[C@H]1N[C@H](CO)[C@H]1c1ccc(C2=CCCCC2)cc1,.
CC(C)NC(=O)N1CCCCN2[C@H](CO)[C@@H](c3ccc(C#C[C@@H](C)O)cc3)[C@H]2C1,.
COc1cccc(NC(=O)Nc2ccc3c(c2)C(=O)N(C)C[C@@H](OC)[C@H](C)CN[C@H](C)CO3)c1,.
CCC(=O)N1CC(=O)N2[C@@H](CO)[C@@H](c3ccc(C#CCc4ccccc4)cc3)[C@@H]2C1,-7.4
O=C(c1cccc(F)c1)N1CCCCN2[C@H](C1)[C@H](c1ccc(-c3ccccc3)cc1)[C@@H]2CO,.
CC(=O)N1CCCCN2[C@H](C1)[C@@H](c1ccc(-c3ccc(C)cc3)cc1)[C@@H]2CO,.
O=C(NC1CCCC1)N[C@H]1C=C[C@@H](CC(=O)N2CCOCC2)O[C@@H]1CO,.
CCCC#Cc1ccc([C@H]2[C@H](CO)N3CCCCN(S(=O)(=O)c4ccccc4C)C[C@@H]23)cc1,.
COc1ccccc1NC(=O)N1CC(=O)N2[C@H](CO)[C@H](c3ccc(C#Cc4ccc(F)cc4)cc3)[C@@H]2C1,.
C/C=C/c1ccc([C@H]2[C@@H](CO)N(S(=O)(=O)CC)[C@@H]2CN(C)C(=O)CC)cc1,.
CS(=O)(=O)N1CC(=O)N2[C@@H](CO)[C@H](c3ccc(C#CCc4ccccc4)cc3)[C@@H]2C1,.
N#C[C@@H]1N[C@@H](CO)[C@@H]1c1ccc(C#CC2CCCC2)cc1,.
COc1ccccc1-c1ccc([C@H]2[C@@H](C#N)N(C(=O)CN(C)C)[C@H]2CO)cc1,-3.7
O=C1CN(Cc2ccccc2)C[C@H]2[C@H](c3ccc(-c4ccccc4F)cc3)[C@@H](CO)N12,.
O=C(C[C@H]1CC[C@H]2[C@@H](COC[C@H](O)CN2Cc2cc(F)cc(F)c2)O1)Nc1nccs1,.

# High-throughput results (PubChem)
